Calls of active or inactive are those of the source.
How the values were obtained:
[1] = small molecules captured by biotinylated probe aFSTL3 – biochemical, small-molecule microarray, fluorescence 635/667, stem cell growth factor project, primary screen (AID 1064); settings: higher = more signal;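 note: measures binding of the biotinylated anti-FSTL3 antibody to printed compounds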
[2] = binders from COS7 lysate, DM2A8 probe, primary screen, torsin A project, cell lysate, small-molecule microarray, fluorescence 635/667 (AID 1065); settings: higher = more signal, COS7 lysate expressing mutant human TOR1A
[3] = small molecules captured by biotinylated probe aFGF2 – biochemical, small-molecule microarray, fluorescence 635/667, stem cell growth factor project, primary screen (AID 1067); settings: higher = more signal;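 note: measures binding of biotinylated aFGF2 protein to printed compounds on slides; z-score merges feature fluorescence and signal-to-noise across triplicate slides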
[4] = small molecules captured by biotinylated probe aFGF10 – biochemical, small-molecule microarray, fluorescence 635/667, stem cell growth factor project, primary screen (AID 1071); settings: higher = more signal;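 note: score merges 667 nm spot intensity and signal to noise from triplicate slides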
[5] = biological target: Neurogenic locus notch homolog protein 2 (Homo sapiens) (UniProt Q04721); assay: small molecules binding Notch2 protein – biochemical, small-molecule microarray, 635 nm fluorescence, stem cell growth factors, primary screen (AID 1073); settings: higher = more signal
[6] = biological target: Pro-neuregulin-1, membrane-bound isoform (Homo sapiens) (UniProt Q02297); assay: small molecules binding neuregulin-1 protein – biochemical, small-molecule microarray, fluorescence 635/667, psychiatric disease protein project, primary screen (AID 1075); settings: NRG1 binding, 635 nm fluorescence, higher = more signal;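 note: score combines 667 nm spot fluorescence with signal to noise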
[7] = system: Neuregulin-1 EGF-like domain; assay: small molecules binding NRG1 EGF domain – biochemical, small-molecule microarray, 635 nm fluorescence, primary screen (AID 1081); settings: higher = more signal;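 note: binding of the protein to compounds printed on small-molecule microarray slides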
[8] = FRG1 expression reporter modulators in myotubes – cell-based, C2C12 myotubes, firefly/Renilla luciferase, luminescence, FRG1 inhibition for FSHD, primary screen (AID 1084); settings: FRG1 promoter luciferase, higher = more signal, called active from +8 up or from −8 down
[9] = small molecules captured by biotinylated probe aFST – biochemical, small-molecule microarray, fluorescence 635/667, stem cell growth factor project, primary screen (AID 1086); settings: higher = more signal;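 note: score merges 667 nm fluorescence with signal-to-noise of each printed compound spot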
[10] = binders of probe aHhip on microarray, primary screen, stem cell growth factor project, biochemical, small-molecule microarray, fluorescence 635/667 (AID 1087); settings: higher = more signal;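 note: score merges spot fluorescence at 667nm with spot signal to noise ratio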
[11] = system: PRMT1 (protein arginine N-methyltransferase 1); assay: small molecules binding arginine methyltransferase PRMT1 – biochemical, small-molecule microarray, 635 nm fluorescence, primary screen (AID 1088); settings: higher = more signal;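 note: binding of Prmt1 protein to compounds spotted on small-molecule microarray slides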
[12] = growth effects on S. cerevisiae YJM789 – YJM789 clinical isolate, OD600, 24 h, basal, primary screen (AID 1089); settings: higher = more signal, called active from +8 up or from −8 down;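 note: growth of clinical yeast isolate S. cerevisiae YJM 789 seeded 1000 cells per well; test concentration not given here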
[13] = S. pombe growth modifiers, basal conditions – strain 972, OD600, 24 h, no modulator, primary screen (AID 1090);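 note: basal condition with compound alone and no growth modifier present; test concentration not given here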; settings: S. pombe 972 growth, higher = more signal, called active from +8 up or from −8 down
[14] = budding yeast growth modifiers under rapamycin – strain BY4716, OD600, 96 h, primary screen (AID 1091); note: test concentration not given here; settings: S. cerevisiae BY4716 + rapamycin, higher = more signal, called active from +8 up or from −8 down
[15] = biological target: Torsin-1A-interacting protein 2 (Homo sapiens) (UniProt Q8NFQ8); assay: small molecules binding lysate-expressed LULL1 – cell lysate, human LULL1 lysate, 635/667 nm fluorescence, primary screen (AID 1092); settings: small-molecule microarray, hLULL1 lysate binding, 635 nm fluorescence; higher = more signal;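 note: probe is lysate of COS7 cells overexpressing human LULL1; score merges per-feature 667 nm fluorescence with signal-to-noise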
[16] = optical density change of DRC41 E. coli – strain DRC41, OD650, 24 h, E. coli filamentation project, primary screen (AID 1093);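 note: MC1000 strain lacking acrAB efflux and sulA so SOS filamentation is blocked; test concentration not given here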; settings: E. coli DRC41 growth, higher = more signal, called active from +8 up or from −8 down
[17] = probe aLefty2 binding to arrayed compounds – biochemical, biotinylated probe, 635/667 nm fluorescence, primary screen (AID 1094); settings: small-molecule microarray, higher = more signal;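 note: score merges spot fluorescence near 667 nm with spot signal-to-noise ratio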
[18] = system: Noggin (protein binding on small-molecule microarray); assay: small molecules binding Noggin protein – biochemical, 635/667 nm fluorescence, primary screen (AID 1095); settings: 635 nm fluorescence, higher = more signal;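 note: score merges 667 nm feature fluorescence with signal to noise over triplicate slides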
[19] = biological target: Neurogenic locus notch homolog protein 3 (Homo sapiens) (UniProt Q9UM47); assay: small molecules binding NOTCH3 protein – biochemical, 635/667 nm fluorescence, primary screen (AID 1096); settings: small-molecule microarray, 635 nm fluorescence, higher = more signal
[20] = probe aEGFR binding to arrayed compounds – biochemical, biotinylated probe, 635/667 nm fluorescence, primary screen (AID 1097); settings: small-molecule microarray, higher = more signal;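 note: probe is a biotinylated anti-EGFR antibody binding compounds printed on slides; score combines fluorescence near 667 nm and signal to noise of each spot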

Neurogenic locus notch homolog protein 2 (Homo sapiens), sequence (Q04721 whole entry, looked up, canonical isoform): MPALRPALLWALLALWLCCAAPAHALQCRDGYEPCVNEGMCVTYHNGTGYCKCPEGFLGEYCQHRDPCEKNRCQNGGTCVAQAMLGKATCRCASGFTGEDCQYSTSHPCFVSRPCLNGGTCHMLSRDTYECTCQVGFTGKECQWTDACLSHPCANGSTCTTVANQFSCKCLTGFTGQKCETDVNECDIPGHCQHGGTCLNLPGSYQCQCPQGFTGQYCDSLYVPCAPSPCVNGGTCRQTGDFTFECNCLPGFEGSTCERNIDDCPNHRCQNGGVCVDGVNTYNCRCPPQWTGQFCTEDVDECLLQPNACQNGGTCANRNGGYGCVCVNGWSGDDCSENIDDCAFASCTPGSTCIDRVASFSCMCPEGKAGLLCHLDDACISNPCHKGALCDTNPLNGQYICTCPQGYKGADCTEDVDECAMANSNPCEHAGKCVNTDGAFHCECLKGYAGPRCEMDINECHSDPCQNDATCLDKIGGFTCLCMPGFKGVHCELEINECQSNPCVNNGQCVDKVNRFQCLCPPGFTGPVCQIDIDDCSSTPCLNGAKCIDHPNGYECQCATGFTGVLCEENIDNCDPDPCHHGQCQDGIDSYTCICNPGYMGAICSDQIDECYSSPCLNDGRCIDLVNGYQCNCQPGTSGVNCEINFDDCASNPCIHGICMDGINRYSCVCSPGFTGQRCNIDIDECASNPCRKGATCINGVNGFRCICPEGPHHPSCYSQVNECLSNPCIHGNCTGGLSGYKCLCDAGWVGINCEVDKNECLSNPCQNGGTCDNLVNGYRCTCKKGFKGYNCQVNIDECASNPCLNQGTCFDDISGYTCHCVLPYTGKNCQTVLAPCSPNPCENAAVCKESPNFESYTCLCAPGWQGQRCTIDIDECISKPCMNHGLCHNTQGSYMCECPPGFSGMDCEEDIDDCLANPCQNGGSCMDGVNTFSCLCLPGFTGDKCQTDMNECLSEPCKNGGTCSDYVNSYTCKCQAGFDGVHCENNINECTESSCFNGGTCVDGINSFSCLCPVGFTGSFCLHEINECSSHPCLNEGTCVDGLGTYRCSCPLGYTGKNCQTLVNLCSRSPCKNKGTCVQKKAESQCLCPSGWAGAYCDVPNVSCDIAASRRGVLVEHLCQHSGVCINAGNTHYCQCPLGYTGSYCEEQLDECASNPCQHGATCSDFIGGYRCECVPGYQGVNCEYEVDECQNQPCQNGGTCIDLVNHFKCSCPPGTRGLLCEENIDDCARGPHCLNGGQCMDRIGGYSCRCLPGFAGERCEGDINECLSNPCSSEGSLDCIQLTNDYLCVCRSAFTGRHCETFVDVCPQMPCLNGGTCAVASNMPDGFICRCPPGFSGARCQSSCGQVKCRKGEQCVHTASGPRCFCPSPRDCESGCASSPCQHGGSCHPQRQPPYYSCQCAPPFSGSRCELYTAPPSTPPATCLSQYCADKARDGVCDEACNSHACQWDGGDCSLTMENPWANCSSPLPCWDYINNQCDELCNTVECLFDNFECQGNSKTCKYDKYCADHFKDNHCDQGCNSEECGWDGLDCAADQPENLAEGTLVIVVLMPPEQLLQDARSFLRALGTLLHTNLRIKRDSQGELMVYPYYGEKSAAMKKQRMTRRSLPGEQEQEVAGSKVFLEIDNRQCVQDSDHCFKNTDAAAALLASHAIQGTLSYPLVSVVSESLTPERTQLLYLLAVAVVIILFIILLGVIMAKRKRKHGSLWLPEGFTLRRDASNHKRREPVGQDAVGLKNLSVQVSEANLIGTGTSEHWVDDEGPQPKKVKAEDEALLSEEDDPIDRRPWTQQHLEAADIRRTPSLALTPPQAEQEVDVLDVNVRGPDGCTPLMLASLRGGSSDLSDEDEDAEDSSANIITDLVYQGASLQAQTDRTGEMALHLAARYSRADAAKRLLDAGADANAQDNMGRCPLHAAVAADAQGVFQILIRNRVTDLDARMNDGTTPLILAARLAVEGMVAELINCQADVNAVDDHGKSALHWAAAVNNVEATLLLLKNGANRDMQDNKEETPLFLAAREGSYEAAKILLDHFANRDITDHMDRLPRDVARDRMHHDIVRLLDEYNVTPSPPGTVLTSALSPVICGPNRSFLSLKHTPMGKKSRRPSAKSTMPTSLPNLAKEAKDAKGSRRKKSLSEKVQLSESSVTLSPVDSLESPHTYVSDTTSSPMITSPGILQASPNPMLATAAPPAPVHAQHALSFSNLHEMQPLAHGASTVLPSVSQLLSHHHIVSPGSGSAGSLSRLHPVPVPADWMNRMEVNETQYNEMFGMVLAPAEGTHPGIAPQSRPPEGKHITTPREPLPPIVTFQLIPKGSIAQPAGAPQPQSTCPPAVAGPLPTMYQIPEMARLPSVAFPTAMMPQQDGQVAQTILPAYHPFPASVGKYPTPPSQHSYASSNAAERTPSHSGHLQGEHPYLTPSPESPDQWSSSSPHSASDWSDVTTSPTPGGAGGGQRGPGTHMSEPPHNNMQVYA
Torsin-1A-interacting protein 2 (Homo sapiens), sequence (Q8NFQ8 whole entry, looked up): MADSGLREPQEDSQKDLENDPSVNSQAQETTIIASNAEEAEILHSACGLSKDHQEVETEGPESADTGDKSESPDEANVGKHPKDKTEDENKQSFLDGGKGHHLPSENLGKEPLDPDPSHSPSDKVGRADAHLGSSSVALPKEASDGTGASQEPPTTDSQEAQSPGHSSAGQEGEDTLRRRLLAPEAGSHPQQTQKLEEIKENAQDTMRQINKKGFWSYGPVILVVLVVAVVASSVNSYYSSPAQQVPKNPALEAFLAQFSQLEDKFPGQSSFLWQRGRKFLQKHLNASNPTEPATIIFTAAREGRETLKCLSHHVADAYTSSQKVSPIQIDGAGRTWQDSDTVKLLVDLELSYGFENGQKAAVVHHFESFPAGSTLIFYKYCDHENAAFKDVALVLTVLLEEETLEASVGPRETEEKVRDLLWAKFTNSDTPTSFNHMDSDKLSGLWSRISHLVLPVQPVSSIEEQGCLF
Pro-neuregulin-1, membrane-bound isoform (Homo sapiens), sequence (Q02297 whole entry, looked up, the tested form may be a part, canonical isoform): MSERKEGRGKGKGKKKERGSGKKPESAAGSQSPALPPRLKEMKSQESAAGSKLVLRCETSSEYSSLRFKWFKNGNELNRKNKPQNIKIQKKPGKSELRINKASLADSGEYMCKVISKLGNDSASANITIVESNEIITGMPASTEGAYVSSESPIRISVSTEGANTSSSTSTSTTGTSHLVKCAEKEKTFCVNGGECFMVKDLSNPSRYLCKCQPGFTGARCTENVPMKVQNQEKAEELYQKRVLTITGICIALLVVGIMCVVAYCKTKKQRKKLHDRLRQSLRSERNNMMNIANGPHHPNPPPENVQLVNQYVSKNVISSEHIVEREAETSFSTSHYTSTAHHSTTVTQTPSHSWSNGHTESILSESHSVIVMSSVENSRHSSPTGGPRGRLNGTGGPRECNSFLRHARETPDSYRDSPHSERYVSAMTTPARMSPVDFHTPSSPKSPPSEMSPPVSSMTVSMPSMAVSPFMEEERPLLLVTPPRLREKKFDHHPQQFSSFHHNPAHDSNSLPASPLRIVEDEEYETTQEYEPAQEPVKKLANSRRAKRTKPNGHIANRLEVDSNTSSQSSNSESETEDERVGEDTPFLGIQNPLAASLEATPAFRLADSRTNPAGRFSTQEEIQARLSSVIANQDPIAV

Row | Compound | composite z-score [1] | composite z-score [2] | composite z-score [3] | composite z-score [4] | composite z-score [5] | composite z-score [6] | composite z-score [7] | z-score [8] | composite z-score [9] | composite z-score [10] | composite z-score [11] | z-score [12] | z-score [13] | z-score [14] | composite z-score [15] | z-score [16] | composite z-score [17] | composite z-score [18] | composite z-score [19] | composite z-score [20]
1 | CC=CC(O)C1C=CC2C(=O)N(C)C(=O)C2N1N(c1ccccc1)c1ccccc1 (stereo not given) | -0.108 | 0.273 | -0.0567 | 0.367 | 1.44 | 0.837 | 1.12 | 0.621 (inactive) | -0.132 | -0.201 | 0.344 | 0.586 (inactive) | 1.91 (inactive) | 1.29 (inactive) | -0.472 | -0.357 (inactive) | 0.0973 | -0.0867 | 0.0161 | 0.248
2 | C=CC[C@@]1(C(=O)N2CCCCC2)N=C(c2ccc(OCCCO)cc2)O[C@@H]1c1ccccc1N=[N+]=[N-] | 0.292 | -0.0912 | -0.0198 | 0.555 | 1.55 | 1.4 | 1.23 | -0.546 (inactive) | 0.833 | -0.0618 | 1.54 | -0.989 (inactive) | -0.577 (inactive) | 1.13 (inactive) | 3.23 | 1.07 (inactive) | 0.286 | 0.564 | 1.13 | 0.14
3 | CO[C@H]1O[C@H](CO)[C@@H](OC(=O)Nc2ccccc2)[C@@H]2OC(=O)[C@@H](Cc3ccc4ccccc4c3)C/C=C/C[C@H](Cc3ccc4ccccc4c3)C(=O)O[C@@H]12 | 0.0395 | 0.821 | 0.126 | 0.908 | 0.336 | 0.915 | 0.965 | -1.62 (inactive) | 0.316 | -0.191 | 1.47 | -1.38 (inactive) | -1.57 (inactive) | 1.55 (inactive) | 2.35 | 2.64 (inactive) | -0.0403 | 0.369 | 0.977 | -0.0449
4 | CC(C)N1CC=CC23O[C@@H]4C=CCOC(=O)[C@@H]4[C@H]2C(=O)N(CCCCCO)[C@@H]3C1=O (stereo not given in full) | -0.354 | 0.272 | -0.153 | -0.267 | -0.669 | 0.24 | 1.27 | -0.907 (inactive) | -0.308 | -0.132 | 0.637 | -1.04 (inactive) | -0.288 (inactive) | -2.25 (inactive) | 2.64 | 3.13 (inactive) | -0.137 | -0.325 | -0.107 | -0.111
5 | COc1ccc([Si](C)(C)[C@@H]2[C@@H](CCn3cc(CCO)nn3)O[C@]3(C(=O)N(Cc4cccc(N5C(=O)c6cccc7cccc5c67)c4)c4ccccc43)[C@H]2C)cc1 | -0.429 | -0.179 | -0.103 | 0.359 | 0.275 | 0.98 | 1.04 | -1.56 (inactive) | 0.525 | -0.189 | 1.55 | 1.29 (inactive) | 1.56 (inactive) | 20.9 (active) | 1.76 | 1.17 (inactive) | -0.0956 | 1.14 | 0.903 | -0.125
6 | COc1ccc(CCNC(=O)[C@@]2(c3ccc([N+](=O)[O-])cc3)CC(=O)N(CC34CC5CC(CC(C5)C3)C4)[C@@H]2c2ccc(CO)cc2I)cc1 | -0.235 | 1 | 0.0569 | 0.377 | 0.6 | 1.09 | 1.2 | -1.64 (inactive) | -0.0217 | -0.446 | 1.54 | 0.484 (inactive) | 0.369 (inactive) | 6.17 (inactive) | 2.83 | 0.376 (inactive) | -0.387 | 1.52 | 1.1 | -0.151
7 | CN(C)CCCCCCNC(=O)[C@@H]1C[C@@H]2C(=O)N3CCC[C@H]3C(=O)N2[C@@H]1c1ccc(O)cc1 | 0.675 | 1.9 | 0.0923 | 1.18 | 0.697 | 0.543 | 1.35 | 1.53 (inactive) | 0.886 | 0.124 | 1.53 | -3.92 (inactive) | -0.974 (inactive) | -0.982 (inactive) | 2.51 | 0.434 (inactive) | 0.312 | 1.5 | 1.05 | 0.28
8 | CC1CC/C=C\[C@H]2OC34C=CCN(c5ccc6ccccc6c5)C(=O)[C@H]3N(CCO)C(=O)[C@@H]4C2C(=O)O1 (stereo not given in full) | -0.17 | 0.122 | -0.0996 | 0.0867 | -1.18 | -0.378 | 0.868 | 0.571 (inactive) | -0.358 | 1.74 | 0.229 | -0.646 (inactive) | -1.4 (inactive) | -0.764 (inactive) | 2.07 | 0.764 (inactive) | 0.314 | -1.11 | 0.521 | -0.123
9 | O=C1O[C@H](c2ccccc2)[C@H](c2ccccc2)N2[C@H]1[C@@H](C(=O)NC[C@H](O)c1ccccc1)[C@]1(C(=O)Nc3ccccc31)[C@H]2c1ccc(O)cc1 | -0.0095 | 0.298 | -0.0342 | -0.111 | 0.633 | -0.199 | 1.19 | 0.484 (inactive) | 0.153 | 0.0542 | 1.39 | 0.754 (inactive) | 0.817 (inactive) | 1.7 (inactive) | 2.56 | -0.408 (inactive) | -0.134 | 0.798 | 0.608 | -0.108
10 | COC(=O)c1c(CC[C@@H](CO)NC(=O)N[C@H](Cc2ccccc2)Cn2cc(-c3ccccn3)nn2)oc(C(C)=O)c1C(=O)OC | -0.241 | 0.0467 | -0.083 | 0.19 | -0.143 | 0.813 | 1.09 | -0.533 (inactive) | -0.217 | -0.271 | 0.73 | -0.413 (inactive) | 0.0254 (inactive) | -0.398 (inactive) | 1.68 | -0.419 (inactive) | -0.207 | -0.151 | 0.0619 | -0.096

Reference: PubChem BioAssay
